# In ChEMBL document CHEMBL1961873, “Compounds: GSK PKIS; Assays: Nanosyn kinase panel” (2012):
# Molecular target: T1, Tyrosine-protein kinase ITK/TSK (Homo sapiens) (UniProt Q08881);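 also: values are mean percent inhibition of ITK from the GSK PKIS screen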
# T1 sequence (whole entry): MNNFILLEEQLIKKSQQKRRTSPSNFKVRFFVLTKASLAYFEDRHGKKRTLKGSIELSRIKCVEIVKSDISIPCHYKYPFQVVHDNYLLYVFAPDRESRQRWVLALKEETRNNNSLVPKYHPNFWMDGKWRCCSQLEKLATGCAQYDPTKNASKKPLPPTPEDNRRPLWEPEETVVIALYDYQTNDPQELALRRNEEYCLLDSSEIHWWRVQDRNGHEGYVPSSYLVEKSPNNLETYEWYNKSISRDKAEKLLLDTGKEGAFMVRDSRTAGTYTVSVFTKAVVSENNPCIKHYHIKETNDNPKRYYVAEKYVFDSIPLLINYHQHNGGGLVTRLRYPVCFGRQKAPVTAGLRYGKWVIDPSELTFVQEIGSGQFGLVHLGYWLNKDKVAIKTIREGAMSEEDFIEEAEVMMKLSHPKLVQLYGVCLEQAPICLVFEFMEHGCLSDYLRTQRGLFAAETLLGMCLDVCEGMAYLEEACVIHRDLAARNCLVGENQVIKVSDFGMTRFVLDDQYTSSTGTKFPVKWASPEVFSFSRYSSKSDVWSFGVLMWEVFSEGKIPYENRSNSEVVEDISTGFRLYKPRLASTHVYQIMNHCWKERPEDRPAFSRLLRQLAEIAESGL
# Conditions: at 1 µM
row,Structure (SMILES),inhibition
1,COc1ccc(-c2cc(-c3c[nH]nc3-c3ccccn3)ccn2)cc1,2.05%
2,CCCN(CCS(C)(=O)=O)Cc1ccc(-c2ccc3ncnc(Nc4ccc(OCc5cccc(F)c5)c(Cl)c4)c3c2)o1,1.15%
3,FC(F)(F)c1cccc(-c2nn3ncccc3c2-c2ccnc(Nc3ccc4c(c3)OCCO4)n2)c1,2.97%
4,CCNC(=O)O[C@H]1CN[C@H](C#Cc2cc3ncnc(Nc4ccc(OCc5cccc(F)c5)c(Cl)c4)c3s2)C1,1.96%
5,COC(=O)Nc1nc2ccc(S(=O)(=O)c3ccc(NC(=O)Nc4cc(C(F)(F)F)ccc4F)cc3)cc2[nH]1,2.62%
6,CC(=O)Nc1cccc(C#Cc2cncnc2Nc2ccc(OCc3cccc(F)c3)c(Cl)c2)c1,2.79%
7,CCOc1ccc2c(-c3ccnc(Nc4cccc(C(F)(F)F)c4)n3)cnn2n1,4.47%
8,CC(=O)NCc1cccc(C#Cc2cncnc2Nc2ccc(OCc3cccc(F)c3)c(Cl)c2)c1,0.81%
9,Cc1cccc2c1NC(=O)/C2=N\Nc1ccc(S(N)(=O)=O)cc1,2.45%
10,COc1ccc(-c2nn3ncccc3c2-c2ccnc(Nc3ccc4c(c3)OCCO4)n2)cc1,0.71%
11,Fc1ccc(-c2cc(-c3c[nH]nc3-c3ccccn3)ccn2)cc1,0.13%
12,CCN(CC)S(=O)(=O)c1ccc(OC)c(Nc2ncc(-c3ccccc3)o2)c1,2.62%
13,COc1cccc(-c2c[nH]c3c(N/N=C/c4ccncc4)ncnc23)c1,3.59%
14,c1ccc(-c2nc3n(c2-c2ccc4c(c2)OCO4)CCC3)nc1,0.24%
15,COc1cccc(-n2ncc3c(N/N=C/c4ccc(F)cc4)ncnc32)c1,2.7%
16,Nc1ncc(-c2cccc(S(N)(=O)=O)c2)c2scc(-c3ccc(F)c(Cl)c3)c12,3.69%
17,Cc1ccc2c(-c3ccnc(Nc4ccccc4)n3)c(-c3ccc(F)cc3)nn2n1,2.3%

row,Structure (SMILES),inhibition
1,CS(=O)(=O)CCNCc1ccc(-c2ccc3ncnc(Nc4ccc(OCc5ccccc5)c(C(F)(F)F)c4)c3c2)o1,2.16%
2,NC(=O)c1sc(-n2cnc3ccc(C(F)(F)F)cc32)cc1OCc1ccccc1Br,-0.19%
3,CCn1c(-c2nonc2N)nc2ccccc21,0.89%
4,NS(=O)(=O)c1ccc(Nc2ncc(-c3ccccc3)o2)cc1,2.34%
5,COc1ccc2[nH]c3c4[nH]c5ccc(OC)cc5c4c4c(c3c2c1)C(=O)NC4=O,6.11%
6,Nc1nc(-c2ccc(F)cc2)c(-c2ccc3ncccc3n2)s1,2.71%
7,COc1ccc(CNC(=O)c2ccc(-c3cc(-c4nnc(C)o4)ccc3C)cc2)cc1,2.72%
8,O=C(O[C@H]1CN[C@H](C#Cc2cc3ncnc(Nc4ccc(Cc5ccccc5)cc4)c3s2)C1)N1CCOCC1,0.7%
9,N#Cc1c(NC(=O)CN2CCOCC2)sc2c1CCCC2,3.52%
10,Cc1cccc(Nc2ncc(-c3ccccc3)o2)c1,3.08%
11,O=C(Nc1n[nH]c2cc(-c3ccc(F)cc3)ccc12)C1CC1,2.49%
12,COC(=O)c1sc(-n2cnc3cc(OC)c(OC)cc32)cc1OCc1ccccc1C(F)(F)F,1.09%
13,Cc1ccc(O)cc1Nc1ccnc2cc(-c3ccccn3)ccc12,2.42%
14,CCc1nn2ncccc2c1-c1ccnc(NC2CC2)n1,1.59%
15,CCn1cc(-c2ccnc3[nH]ccc23)c(-c2cccc(NC(=O)Nc3ccc(OCc4ccccc4)cc3)c2)n1,-0.24%
16,COc1cc2c(cc1Nc1nc(Nc3ccsc3C(N)=O)c3cc[nH]c3n1)N(C(=O)CN(C)C)CCC2(C)C,3.88%

# Molecular target: Tyrosine-protein kinase JAK1 (Homo sapiens) (UniProt P23458)
# Conditions: at 0.1 µM
# Sequence of Tyrosine-protein kinase JAK1 (Homo sapiens) (P23458 whole entry): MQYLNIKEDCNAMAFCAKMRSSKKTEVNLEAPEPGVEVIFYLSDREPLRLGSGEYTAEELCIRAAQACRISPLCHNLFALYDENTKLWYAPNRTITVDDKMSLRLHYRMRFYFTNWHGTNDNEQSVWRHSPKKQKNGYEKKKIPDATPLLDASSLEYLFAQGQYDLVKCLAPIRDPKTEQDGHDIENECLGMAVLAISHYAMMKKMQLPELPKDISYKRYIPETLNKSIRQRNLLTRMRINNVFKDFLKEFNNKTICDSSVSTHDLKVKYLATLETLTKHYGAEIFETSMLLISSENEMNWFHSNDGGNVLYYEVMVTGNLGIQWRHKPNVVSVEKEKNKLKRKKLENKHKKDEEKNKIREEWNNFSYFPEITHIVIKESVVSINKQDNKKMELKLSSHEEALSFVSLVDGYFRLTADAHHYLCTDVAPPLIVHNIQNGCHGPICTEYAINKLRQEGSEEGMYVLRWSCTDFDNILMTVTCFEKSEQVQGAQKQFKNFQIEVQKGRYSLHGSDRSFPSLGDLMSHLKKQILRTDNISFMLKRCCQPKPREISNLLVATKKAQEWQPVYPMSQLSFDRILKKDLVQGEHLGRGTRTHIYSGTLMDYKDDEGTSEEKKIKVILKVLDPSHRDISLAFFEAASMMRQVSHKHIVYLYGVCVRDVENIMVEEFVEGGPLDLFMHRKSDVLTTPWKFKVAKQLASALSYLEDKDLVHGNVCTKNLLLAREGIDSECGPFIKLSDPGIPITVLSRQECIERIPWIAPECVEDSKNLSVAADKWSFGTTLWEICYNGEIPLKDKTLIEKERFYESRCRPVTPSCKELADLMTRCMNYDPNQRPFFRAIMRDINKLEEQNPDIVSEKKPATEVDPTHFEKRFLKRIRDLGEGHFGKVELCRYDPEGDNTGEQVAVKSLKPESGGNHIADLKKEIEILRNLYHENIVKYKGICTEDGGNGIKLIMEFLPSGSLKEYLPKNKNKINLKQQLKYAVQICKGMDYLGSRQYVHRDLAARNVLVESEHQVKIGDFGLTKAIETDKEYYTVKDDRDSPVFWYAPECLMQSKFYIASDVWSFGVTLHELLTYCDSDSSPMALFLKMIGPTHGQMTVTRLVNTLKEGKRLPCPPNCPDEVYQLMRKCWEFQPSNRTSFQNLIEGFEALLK
row,Structure (SMILES),inhibition
1,COc1ccc(-c2cc(-c3c[nH]nc3-c3ccccn3)ccn2)cc1,4.74%
2,CCCN(CCS(C)(=O)=O)Cc1ccc(-c2ccc3ncnc(Nc4ccc(OCc5cccc(F)c5)c(Cl)c4)c3c2)o1,-0.11%
3,FC(F)(F)c1cccc(-c2nn3ncccc3c2-c2ccnc(Nc3ccc4c(c3)OCCO4)n2)c1,-1.29%
4,CCNC(=O)O[C@H]1CN[C@H](C#Cc2cc3ncnc(Nc4ccc(OCc5cccc(F)c5)c(Cl)c4)c3s2)C1,7.02%
5,COC(=O)Nc1nc2ccc(S(=O)(=O)c3ccc(NC(=O)Nc4cc(C(F)(F)F)ccc4F)cc3)cc2[nH]1,0.99%
6,CC(=O)Nc1cccc(C#Cc2cncnc2Nc2ccc(OCc3cccc(F)c3)c(Cl)c2)c1,6.03%
7,CCOc1ccc2c(-c3ccnc(Nc4cccc(C(F)(F)F)c4)n3)cnn2n1,1.9%
8,CC(=O)NCc1cccc(C#Cc2cncnc2Nc2ccc(OCc3cccc(F)c3)c(Cl)c2)c1,0.65%
9,Cc1cccc2c1NC(=O)/C2=N\Nc1ccc(S(N)(=O)=O)cc1,3.68%
10,COc1ccc(-c2nn3ncccc3c2-c2ccnc(Nc3ccc4c(c3)OCCO4)n2)cc1,1.48%
11,Fc1ccc(-c2cc(-c3c[nH]nc3-c3ccccn3)ccn2)cc1,4.79%
12,CCN(CC)S(=O)(=O)c1ccc(OC)c(Nc2ncc(-c3ccccc3)o2)c1,1.87%
13,COc1cccc(-c2c[nH]c3c(N/N=C/c4ccncc4)ncnc23)c1,4.4%
14,c1ccc(-c2nc3n(c2-c2ccc4c(c2)OCO4)CCC3)nc1,-2.35%
15,COc1cccc(-n2ncc3c(N/N=C/c4ccc(F)cc4)ncnc32)c1,4.84%
16,Nc1ncc(-c2cccc(S(N)(=O)=O)c2)c2scc(-c3ccc(F)c(Cl)c3)c12,2.73%
17,Cc1ccc2c(-c3ccnc(Nc4ccccc4)n3)c(-c3ccc(F)cc3)nn2n1,3.23%

row,Structure (SMILES),inhibition
1,CS(=O)(=O)CCNCc1ccc(-c2ccc3ncnc(Nc4ccc(OCc5ccccc5)c(C(F)(F)F)c4)c3c2)o1,2.98%
2,NC(=O)c1sc(-n2cnc3ccc(C(F)(F)F)cc32)cc1OCc1ccccc1Br,3.49%
3,CCn1c(-c2nonc2N)nc2ccccc21,5.98%
4,NS(=O)(=O)c1ccc(Nc2ncc(-c3ccccc3)o2)cc1,3.09%
5,COc1ccc2[nH]c3c4[nH]c5ccc(OC)cc5c4c4c(c3c2c1)C(=O)NC4=O,0.96%
6,Nc1nc(-c2ccc(F)cc2)c(-c2ccc3ncccc3n2)s1,2.95%
7,COc1ccc(CNC(=O)c2ccc(-c3cc(-c4nnc(C)o4)ccc3C)cc2)cc1,7.51%
8,O=C(O[C@H]1CN[C@H](C#Cc2cc3ncnc(Nc4ccc(Cc5ccccc5)cc4)c3s2)C1)N1CCOCC1,0.98%
9,N#Cc1c(NC(=O)CN2CCOCC2)sc2c1CCCC2,2.38%
10,Cc1cccc(Nc2ncc(-c3ccccc3)o2)c1,2.19%
11,O=C(Nc1n[nH]c2cc(-c3ccc(F)cc3)ccc12)C1CC1,1.55%
12,COC(=O)c1sc(-n2cnc3cc(OC)c(OC)cc32)cc1OCc1ccccc1C(F)(F)F,3.38%
13,Cc1ccc(O)cc1Nc1ccnc2cc(-c3ccccn3)ccc12,7.02%
14,CCc1nn2ncccc2c1-c1ccnc(NC2CC2)n1,1.35%
15,CCn1cc(-c2ccnc3[nH]ccc23)c(-c2cccc(NC(=O)Nc3ccc(OCc4ccccc4)cc3)c2)n1,1.9%
16,COc1cc2c(cc1Nc1nc(Nc3ccsc3C(N)=O)c3cc[nH]c3n1)N(C(=O)CN(C)C)CCC2(C)C,4.13%
